Only some compounds are listed: those with a hit (about 14% of all), similar ones and a draw of the others.
Pf growth 48h: inhibits P. falciparum growth in the first generation, 48 h; Potency, µM (highest dose often 28.7 µM), for the others: top-dose activity change, negative = inhibition, most hits filed as inhibitors; P. falciparum luciferase growth in erythrocytes, 48 h; hit rate 5.9% among 310,000; also: potency is read from the fitted curve at half-maximal effect
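Erythrocytes infected with P. falciparum carrying an integrated firefly luciferase reporter (2% hematocrit, 0.1% parasitemia final) were exposed to compounds in RPMI 1640 with 0.5% Albumax at 37 C, 5% CO2. Growth inhibition was scored as reduced luminescence.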
HCV inhibitor: blocks hepatitis C virus | Potency, µM (highest dose often 41.8 µM), for the others: at the top dose activity change, negative = inhibition, usual class: inhibitors | AID 651820 | hit rate 3.4% among 340,000 | Huh7.5.1 HCVcc-Cre infection, luciferase reporter, 44 h; also: potency is read from the fitted curve at half-maximal effect
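1,000 cells/well; 4 h culture; + compound; + HCVcc-Cre (~0.5 moi); 44 h; luciferase substrate, RT 15 min; read 15 sec.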
LASV entry inh: inhibitors of Lassa virus binding or cell entry; Potency, µM (doses to about 37.9 µM), for inactives: at the top dose activity change, negative = inhibition, usual class: inhibitors; Lassa virus pseudotype entry inhibition, cell reporter; hit rate 1.2% among 300,000; calls by dose curve; tested in HEK293 cells; also: potency is read from the fitted curve at half-maximal effect; nearly all actives have a fitted effect of over 50% in size
MARV entry inh: blocks Marburg virus binding to or entry into cells; hit rate 1.8% among 300,000; Marburg virus pseudotyped entry inhibition, cell reporter; Potency, µM (series often up to 37.8 µM), inactives show at the top dose activity change, negative = inhibition, most hits filed as inhibitors; calls by dose curve; tested in HEK293 cells; also: potency is read from the fitted curve at half-maximal effect
Pf growth 96h: P. falciparum growth inhibition at 96 hour, primary screen for plastid delayed-death inhibitors. P. falciparum luciferase reporter growth, 96 h. Potency, µM (top dose mostly 28.7 µM), for the others: top-dose activity change, negative = inhibition, actives largely listed as inhibitors. hit rate 6.9% among 320,000; also: potency is read from the fitted curve at half-maximal effect
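P. falciparum expressing integrated firefly luciferase, in erythrocytes at 2% hematocrit, 0.05% parasitemia, incubated with compounds 96 h at 37 C, 5% CO2. Growth inhibition read as loss of luminescence; two-generation exposure targets delayed-death apicoplast inhibitors.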
HCMV inh: inhibitors of human cytomegalovirus; HFF cells, HCMV-luciferase reporter, 72 h; hits give low values; activity change, negative = inhibition, % at 57.5 µM; hit rate 4.5% among 410,000; AID 1259415; in the data active = activity change below about -60%; inconclusive = no clear call, values can overlap the other calls; inactive = above about -39%
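Human foreskin fibroblasts infected with luciferase-reporter HCMV at MOI 1 PFU/cell, compounds at two doses. Luciferase measured 72 h post infection; normalized to buffer-only basal and Salinomycin (10uM) controls.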
* = called active by the depositor; ? = inconclusive; . = no result shown; + = active, no number; ! = not confirmed by another sample; [ ] = another dose, or the depositor's remark. Unless noted, calls follow the shape of the dose curve; as a rule, active = well fitted inhibition curve with a large enough effect; inconclusive = small, poorly fitted or top-dose-only effect, or another doubt; inactive = no such curve, though single readings can be large or run the other way. % is scaled to controls: 0 for no effect and ±100 for the full control effect.

SMILES	Pf growth 48h	HCV inhibitor	LASV entry inh	MARV entry inh	Pf growth 96h	HCMV inh
O=C(Nc1ccc(S(=O)(=O)N2CCOCC2)cc1)c1cccnc1	?	19%	1%	-3%[46.1 µM]	61%	10
Cc1cc(Nc2ccccc2Cl)n2nc(-c3ccco3)nc2n1	.	.	1%[46.1 µM]	.	.	-72*
O=S(=O)(c1ccc2nc(-c3ccccc3)[nH]c2c1)N1CCN(c2cccc(Cl)c2)CC1	?	?	-16%	?	8%	-3
COc1ccc(NC(=O)CSc2nc3ccc(Nc4nc(N5CCOCC5)nc(N5CCOCC5)n4)cc3s2)cc1	?	10µM*	.	.	?	?
CC(=O)c1c(C)[nH]c(C(=O)OCc2c(F)cccc2Cl)c1C	-16%	10µM*	?	?	22%	-62*
COc1ccc(C2Nc3ccccc3C(=O)N2Cc2ccco2)cc1COc1ccc([N+](=O)[O-])cc1 (stereo not given)	?	?	?	?	5.9µM*	-35
COc1ccc(CNC(=O)c2cnn(-c3ccccc3)c2-n2cccc2)cc1OC	.	.	.	-27%[46.1 µM]	.	-12
COc1ccc(C2(C)NC(=O)N(CC(=O)c3cc(C)n(C4CC4)c3C)C2=O)cc1 (stereo not given)	?	11%	.	.	3.7µM*	?
Cc1ccc(OCCNC(=O)c2cc(C(=O)NCCOc3ccc(C)cc3)cc([N+](=O)[O-])c2)cc1	12µM*	?	?	?	1.2µM*	-6
Cc1cccc(CSc2nc3ccncc3n2CC(=O)Nc2ccc(C)c(C)c2)c1	1%	-2%[8.37 µM]	0%	?	3.7µM*	.
CCOC(=O)[C@@H]1[C@H]2COc3cc(OC)ccc3[C@H]2N2C(=O)N(c3ccc(C(F)(F)F)cc3)C(=O)[C@]12C	.	?	.	.	.	-88*
CN1CCC(C(=O)C(=O)O)C1=O (stereo not given)	.	20%	-8%[46.1 µM]	-12%	.	18
CCOc1cc2[nH]c(=O)n(CCC(=O)N3CCN(c4ccccc4)CC3)c(=O)c2cc1OCC	.	.	15%[46.1 µM]	.	.	-2
CC(C)CC(c1nnnn1C1CCCC1)N1CCN(c2ccccc2F)CC1 (stereo not given)	0%	?	?	?	38%	0
Cc1ccc(NC(=O)C(=O)Nc2ccccn2)cc1	64%	5%	2.9µM*	1.1µM*	-11%	-17
Clc1cc2nc3ccccn3c2cc1Cl	22%	25µM*	16%	9%	81%	15
COc1ccccc1NC(=O)C1=C(C)Nc2nc(-c3ccc(N(C)C)cc3)nn2C1c1ccncc1 (stereo not given)	15µM*	?	5%	-24%	9.3µM*	15
C=C[C@@H]1c2ccccc2N(S(=O)(=O)c2ccc(C)cc2)[C@H](c2ccc(C(F)(F)F)cc2)C1(C#N)C#N	?	2%	.	.	?	?
CC(CCC(=O)OC[C@H]1O[C@H](C#Cc2ccccc2)C=C[C@H]1Oc1ccc(C)cc1)=NO[C@H](C)c1cn([C@H](CO)Cc2ccccc2)nn1	.	.	-6%[14.3 µM]	?	.	.
CCOC(=O)C(=CNc1cccnc1Oc1ccc(C)c2c1CCC2)C(=O)OCC	12µM*	?	-7%	-16%	8.3µM*	19
COC1C=CO[C@@]2(C)Oc3c(C)c(O)c4c(O)c(c5c(nc6cc(C)ccn65)c4c3C2=O)NC(=O)/C(C)=C\C=CC(C)C(O)[C@@H](C)C(O)C(C)[C@@H](OC(C)=O)C1C (stereo not given in full)	6.7µM*	.	.	.	4.8µM*	.
CCCc1ccc2oc(C(=O)N(C)Cc3ccn[nH]3)c(C)c2c1	48%	-7%	?	-8%[46.1 µM]	?	0
COC(=O)c1ccc(CN2CCCC(CNC(=O)Cc3ccc(OC)cc3)C2)cc1 (stereo not given)	21%	6%	.	.	?	-5
CCC(C)(C)n1nnnc1C(c1cccnc1)N1CCN(c2cccc(C(F)(F)F)c2)CC1 (stereo not given)	9.3µM*	0%	?	13µM*	0%	30
Cc1ccc(-n2nnnc2SCC(=O)N2CCN(C(=O)c3ccco3)CC2)c(C)c1	-19%	-17%	?	9%	6.6µM*	-7
SMILES	Pf growth 48h	HCV inhibitor	LASV entry inh	MARV entry inh	Pf growth 96h	HCMV inh
CCOC(=O)C1=CN(CC2CCCCC2)CCC1=O	.	-1%	.	.	.	-19
Cc1ccc(C(O)(C(=O)NN(C(=O)c2ccccc2)c2ccccc2)c2ccc(C)cc2)cc1	5%	4%	-6%	?	0%	29
CCOC(=O)c1ccc(Nc2nc(-c3cccnc3)nc3ccccc23)cc1	5.9µM*	?	?	?	79%	?
O=C(Nc1nnc(Cc2ccccc2)s1)Nc1ccccc1F	-39%	-8%	.	.	15µM*	27
CS(=O)(=O)NCCSc1nnnn1-c1ccccc1	22%	-1%	4%	?	46%	16
Cc1ccc(-c2cc3ccccc3nc2N2CCOCC2)cc1	-15%	10µM*	19%[46.1 µM]	19%[46.1 µM]	-16%	-29
CCN1CCN(C(=O)c2oc(=O)c3ccccc3c2-c2ccc(C)cc2)CC1	?	0%	-22%	16%	4.7µM*	-27
Cc1ccc(C)c(CN2C(=O)c3ccccc3Sc3ccc(C(=O)N4CCC5(CC4)OCCO5)cc32)c1	.	.	?	.	.	-72*
Cc1[nH]c2ccc3ccccc3c2c(=O)c1C/C=C/Cl	-36%	?	20%	-14%	15µM*	-89*
COc1ccc(C(=O)NCCc2nnc3ccc(SCC(=O)NCCc4ccc(OC)c(OC)c4)nn23)cc1	-12%	11%	.	.	3%	23
COc1ccc(C2NN=C(c3c[nH]c4ccccc34)C2O)cc1 (stereo not given)	?	11µM*	.	.	?	115
COc1ccc(OC)c(S(=O)(=O)NCc2ccc3c(c2)CCN3C(=O)c2cccc(C)c2)c1	.	.	?	.	.	-80*
COc1ccccc1N1CCN(C(=O)c2ccc(CS(=O)(=O)c3ccccc3OC)o2)CC1	?	-3%	1%	6%	9.3µM*	-22
Cc1cc(C)c(Cn2c(=O)[nH][nH]c2=O)cc1Cn1c(=O)[nH][nH]c1=O	.	.	.	.	.	-23
O=C1NC2(CCCCC2)C(=O)N1c1ccccc1	0%	6%	?	15%	.	0
COc1ccccc1N1CCN(C(=O)c2ccc3c(Cl)c4c(nc3c2)CCCC4)CC1	-3%	5%[8.37 µM]	-17%	-27%	12µM*	.
Cc1nccn1S(=O)(=O)c1ccc(Br)cc1Br	1.9µM*	?	12%	12%	13µM*	4
Cc1nn(C)c(C)c1NS(=O)(=O)c1ccc(N2CCCC2=O)cc1	14%	?	?	?	?	-62*
CC1CCN(S(=O)(=O)c2cc(C(=O)NCc3ccc(F)cc3)n(C)c2)CC1	.	.	-8%[46.1 µM]	.	.	9
CN1CCC(OC(=O)c2ccc(Br)cc2)CC1	.	-23%	3%	1%	.	11
COc1ccc(O)c(/C=N/NC(=S)Nc2cccc(S(=O)(=O)N(C)C)c2)c1	4.1µM*	?	4.6µM*	3.7µM*	4.7µM*	27
COc1cc(CN2C[C@@H](CO)O[C@@H](n3cnc4c(NCCCO)ncnc43)C2)cc(OC)c1OC	.	.	.	.	.	-2
O=S(=O)(c1cccc(Cl)c1)N1CCN(S(=O)(=O)c2ccc3c(c2)OCCO3)CC1	.	.	.	.	.	11
